About 83,000 compounds went through this panel and 20% of them were active in at least one assay; those are over-represented in the sample as a whole.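 Step 1: grow cells in 96-well plates. Step 2: add test compound at a single concentration. Step 3: incubate 48 h. Step 4: record percent growth.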 A number with no mark means an inactive call. Calls of active or inactive are those of the source. Rule for the calls: active = growth percent below 10; inactive = the rest.

In PubChem BioAssay (NCI) one finds growth data, which are given here for 14 compounds.

Common to all, as to assay: NCI-60 one-dose screen, 48 h (100 = growth as untreated, 0 = no growth, -100 = all killed)
Common to all, as to conditions: 10 µM

The test system of experiment [1] is RPMI-8226 leukemia.
The test system of experiment [2] is OVCAR-8 ovarian.
In experiment [3] the test system is OVCAR-5 ovarian.
Experiment [4] has as its system OVCAR-4 ovarian.
Experiment [5] concerns SK-OV-3 ovarian.
In experiment [6] the test system is IGROV1 ovarian.
In experiment [7] the test system is OVCAR-3 ovarian.
Experiment [8] relates to HS 578T breast.
The test system of experiment [9] is NCI/ADR-RES ovarian.
The subject of experiment [10] is T-47D breast.

On to `C(CCCC1=NCCO1)CCCC1=NCCO1`, for which the growth in experiment [1] was 89.4%; in experiment [2], 106%; in experiment [3], 100%; in experiment [4], 109%; in experiment [5] it was 105%; in experiment [6], 114%. Also, the growth in [7] was 99.9%; in experiment [8], 99.3%; in experiment [9], 104%.

Take `CC(=O)c1cc(Br)ccc1O`: the growth in [1] is 105%; in experiment [2] it was 112%; in experiment [3] it was 92.3%; in [4], 105%; in [5] it was 126%; in [6], 136%. In addition, the growth in [7] is 118%; in experiment [8], 108%; in [9] it was 107%.

Regarding `O=S(=O)(NCCNc1nccc(-c2c(-c3ccc(F)cc3)nc3sccn23)n1)c1ccc2ccccc2c1`, the growth in [1] was 60.2%; in experiment [2], 69.6%; in experiment [3], 130%; in [4], 96.2%; in experiment [5], 85.2%; in [6] it was 49.4%. In addition, the results for the growth in [7], in experiment [8] and in experiment [9] were 87.9%, 111% and 84.4%, respectively.

`CC(=O)[C@H]1CC[C@H]2[C@@H]3CCC4=CC(=O)C=C[C@]4(C)[C@H]3CC[C@]12C`: the growth was 68% in experiment [1]; 92.4% in experiment [2]; 93.2% in experiment [3]; 87.2% in experiment [4]; 104% in experiment [5]; 94.8% in experiment [6]. Also, the growth in [7] is 106%; in experiment [8], 96.2%; in experiment [9], 98.4%.

For `CCCC#CCN(CC)CC`, the growth is 105% in experiment [1]; 100% in [2]; 112% in [3]; 104% in [4]; 107% in experiment [5]; 110% in [6]. Besides, the growth in [7] is 117%; in experiment [8], 105%; in experiment [9] it was 114%; in [10], 108%.

For the compound `COc1ccc(-c2nn(-c3cccc(NC(=O)Nc4ccccc4)c3)cc2-c2ccncc2)cc1Cl`, the growth in experiment [1] was -35.3% (active); in experiment [2] it was 0.341% (active); in [3], 35.5%; in [4] it was 41.4%; in [5], 80.5%; in experiment [6], 33.3%. The growth in experiment [7] is 39.4%; in experiment [8] it was 31.9%; in [9], 22.4%.

Take `NC1=NC(=O)C(c2ccccc2)(c2ccccc2)S1`: the growth in [1] is 96.3%; in experiment [2], 107%; in experiment [3], 109%; in experiment [4], 97%; in [5], 105%; in [6] it was 115%. Further, the growth is 119% in experiment [7], 108% in experiment [8] and 109% in [9].

With `S=C1SCC(c2ccccc2)S1` (stereo unspecified), the growth in experiment [1] is 102%; in experiment [2] it was 103%; in experiment [3], 106%; in experiment [4] it was 93.8%; in [5], 104%; in experiment [6], 114%. Moreover, the growth in [7] was 121%; in experiment [8], 143%; in experiment [9], 112%; in [10], 99.6%.

As for `O=C(Nc1ccncc1)C(=O)c1cn(S(=O)(=O)c2cccc(Cl)c2)c2ccccc12`, the growth was 47.2% in [1]; 76.2% in experiment [2]; 107% in experiment [3]; 74.8% in [4]; 96.6% in experiment [5]; 52.7% in experiment [6]. For the same compound, the growth is 45.7% in [7], 86.8% in experiment [8] and 43.6% in experiment [9].

Regarding `O=C(Nc1cccc(-n2cc(-c3ccncc3)c(-c3cc(O)cc(Cl)c3)n2)c1)c1ccc(N2CCOCC2)c(C(F)(F)F)c1`, the growth in [1] was -3.77% (active); in experiment [2] it was 22.7%; in [3] it was 81.4%; in [4] it was 77.1%; in experiment [5] it was 50.7%; in [6] it was 44.3%. The growth in experiment [7] was 36.4%; in experiment [8] it was 17.9%; in experiment [9] it was 35%; in [10], 29.3%.

Consider `C=C(C(=O)c1ccccc1)C(NC(C)(C)C)c1ccccc1` (stereo unspecified), for which the growth in experiment [1] is -3.32% (active); in experiment [2] it was -32% (active); in experiment [3], -29.2% (active); in [4] it was -13.1% (active); in experiment [5], 67.9%; in experiment [6] it was 3.59% (active). The results for the growth in [7], in experiment [8] and in experiment [9] were -65.9% (active), 36.8% and -7% (active), respectively.

For `O=C(Nc1cccc(-n2cc(-c3ccncc3)c(-c3ccc(O)c(Cl)c3)n2)c1)c1ccc(Cl)c(Cl)c1`, the growth is 18.1% in experiment [1]; 35.7% in experiment [2]; 109% in [3]; 67% in experiment [4]; 80.9% in experiment [5]; 60.7% in [6]. Also, the growth in experiment [7] was 81.7%; in experiment [8], 53.8%; in [9], 49.6%; in experiment [10], 36%.

As to `COc1cc(Cl)cc(-c2nn(-c3cccc(NC(=O)Nc4cc(C(F)(F)F)cc(C(F)(F)F)c4)c3)cc2-c2ccncc2)c1`, the growth is -17.5% (active) in [1]; -2.46% (active) in experiment [2]; 21.6% in experiment [3]; 11.9% in experiment [4]; 6.84% (active) in [5]; 23% in experiment [6]. For the same compound, the growth was -1.62% (active) in [7], 5.82% (active) in experiment [8] and 2.37% (active) in experiment [9].

Turning to `Cc1ccc(NC(=O)Nc2cccnc2)cc1NC(=O)Nc1cccnc1`, the growth in experiment [1] is 42.9%; in experiment [2], 73.8%; in experiment [3] it was 110%; in experiment [4], 77.7%; in experiment [5], 101%; in experiment [6] it was 68.5%. In addition, the growth was 93.2% in experiment [7], 95.7% in experiment [8], 87.6% in experiment [9] and 58% in [10].
